Active and inactive are the calls of the source. Rule for the calls: active = hit-call score of the fitted dose curve at least 0.9, where 1 is the maximum; inactive = score below 0.9.
Test: BSK_3C_TissueFactor: BioMAP Diversity Plus: 3C Assay for Tissue Factor Biomarker Activity (AID 2282997)
Settings: BioMAP 3C HUVEC, tissue factor biomarker readout; actives raise or lower the signal
Protocol: BSK_3C is a cell-based, multiplexed-readout assay that uses umbilical vein endothelium, a human vascular primary cell, with measurements taken at 24 hours after chemical dosing in a 96-well plate.BSK_3C_TissueFactor is an assay component measured in the BSK_3C assay. It measures Tissue Factor antibody related to regulation of gene expression using ELISA technology.Data from the assay component BSK_3C_TissueFactor was analyzed into 1 assay endpoint. This assay endpoint, BSK_3C_TissueFactor, was analyzed with bidirectional fitting relative to DMSO as the negative control and baseline of activity. Using a type of binding reporter, gain or loss-of-signal activity can be used to understand changes in the signaling as they relate to the gene F3. Furthermore, this assay endpoint can be referred to as a primary readout, because this assay has produced multiple assay endpoints where this one serves a signaling function. To generalize the intended target to other relatable targets, this assay endpoint is annotated to the cytokine intended target family, where the subfamily is coagulation factor.
The levels of cell surface (or secreted, indicated by the prefix "s") biomarker endpoints were measured by ELISA. Overt cytotoxicity to cells in confluent adherent cultures (all systems other than the BT system) was assessed by measuring total protein levels using sulforhodamine B (SRB) staining in parallel cultures at the time of biomarker measurements, indicated as SRB endpoints. For proliferation assays for adherent cell types, individual cell types are cultured at sub-confluence and relative cell numbers quantified by SRB staining at time points optimized for each system (48 h: 3C and CASM3C systems; 72 h: BT and HDF3CGF systems; 96 h: SAg system). SRB was performed by staining cells with 0.1% SRB after fixation with 10% TCA and reading wells at 560 nm.Viability and proliferation of PBMC (T cells) was quantified by Alamar Blue reduction for the SAg and BT systems. For PBMC viability (referred to as PBMC Cytotoxicity within the assay endpoint names), cells were plated (75,000/well in a 96-well plate) and then chemical samples added for 1 h before addition of activators, SEB and TSST-1 (20 ng/mL final concentration each). Cells were incubated for 90 h. Then, Alamar Blue (20 uL/well) (Invitrogen, Cat DAL1100) was added for 6 h, and the plates were read with a fluorescence microplate reader at 546/580 nm (excitation/emission). For PBMC proliferation, cells were plated and activated as above but incubated for only 16 h prior to addition of Alamar Blue. Plates were read after 6 h.

Question: Which outcome does the source give for CSc1nnc(C(C)(C)C)c(=O)n1N here?
Answer: inactive

Question: With CCCSP(=O)(OCC)SCCC as the compound, how does the outcome read?
Answer: inactive

Question: For CCCCN(CC)c1c([N+](=O)[O-])cc(C(F)(F)F)cc1[N+](=O)[O-], which outcome is on record?
Answer: inactive

Question: With CCc1cccc(CC)c1N(COC)C(=O)CCl as the compound, how does the outcome read?
Answer: inactive

Question: Which outcome does the source give for C#CCC1=C(C)C(OC(=O)C2C(C=C(C)C)C2(C)C)CC1=O (stereo not given) here?
Answer: inactive

Question: For C[N+]1(C)CCCCC1, which outcome is on record?
Answer: inactive

Question: With CNC(=O)Oc1cccc2c1OC(C)(C)O2 as the compound, how does the outcome read?
Answer: inactive

Question: Which outcome does the source give for COP(=O)(OC)C(O)C(Cl)(Cl)Cl (stereo not given) here?
Answer: inactive

Question: With CN(C)C(=O)Nc1cccc(C(F)(F)F)c1 as the compound, how does the outcome read?
Answer: inactive

Question: For CCNc1nc(Cl)nc(NC(C)(C)C#N)n1, which outcome is on record?
Answer: inactive

Question: Which outcome does the source give for CNc1cnn(-c2cccc(C(F)(F)F)c2)c(=O)c1Cl here?
Answer: inactive

Question: For CC(C)=CC1C(C(=O)OCN2C(=O)C3=C(CCCC3)C2=O)C1(C)C (stereo not given), which AC50 is on record?
Answer: 12.7 µM (active)

Question: For COP(=O)(OC)SCn1c(=O)oc2cc(Cl)cnc21, which outcome is on record?
Answer: inactive

Question: For CC1(C(=O)Nc2ccc(O)c(Cl)c2Cl)CCCCC1, which outcome is on record?
Answer: inactive

Question: With CC(COc1ccc(Oc2ccccc2)cc1)Oc1ccccn1 (stereo not given) as the compound, how does the outcome read?
Answer: inactive

Question: With Cc1ccn2nc(S(=O)(=O)Nc3c(F)cccc3F)nc2n1 as the compound, how does the outcome read?
Answer: inactive

Question: Which outcome does the source give for CCCCOC(=O)c1ccccc1C(=O)O here?
Answer: inactive

Question: Which outcome does the source give for C[Si](Cn1cncn1)(c1ccc(F)cc1)c1ccc(F)cc1 here?
Answer: inactive

Question: With CCCOc1nn(C(=O)NS(=O)(=O)c2ccccc2C(=O)OC)c(=O)n1C as the compound, how does the outcome read?
Answer: inactive

Question: Which outcome does the source give for COc1cccc(C(=O)NN(C(=O)c2cc(C)cc(C)c2)C(C)(C)C)c1C here?
Answer: inactive

Question: Which outcome does the source give for CN1COCN(Cc2cnc(Cl)s2)C1=N[N+](=O)[O-] here?
Answer: inactive

Question: With CCC(CC)Nc1c([N+](=O)[O-])cc(C)c(C)c1[N+](=O)[O-] as the compound, how does the outcome read?
Answer: inactive

Question: With CCCSP(=O)(OCC)Oc1ccc(Br)cc1Cl (stereo not given) as the compound, how does the outcome read?
Answer: inactive

Question: With O=c1ccc(=O)[nH][nH]1 as the compound, how does the outcome read?
Answer: inactive

Question: With COP(=O)(NC(C)=O)SC (stereo not given) as the compound, how does the outcome read?
Answer: inactive

Question: Which outcome does the source give for CSc1nc(NC(C)C)nc(NC(C)C)n1 here?
Answer: inactive

Question: Which outcome does the source give for CCOP(=O)(SC(C)CC)N1CCSC1=O (stereo not given) here?
Answer: inactive

Question: With COc1cc(OC)nc(Sc2cccc(Cl)c2C(=O)O)n1 as the compound, how does the outcome read?
Answer: inactive

Question: With O=C(O)c1cc(Oc2ccc(C(F)(F)F)cc2Cl)ccc1[N+](=O)[O-] as the compound, how does the outcome read?
Answer: inactive

Question: With CC(Oc1cccc(Cl)c1)C(=O)O (stereo not given) as the compound, how does the outcome read?
Answer: inactive

Question: Which outcome does the source give for FC(F)C(F)(F)OCC(Cn1cncn1)c1ccc(Cl)cc1Cl (stereo not given) here?
Answer: inactive

Question: With CNC(=O)ON=C(SC)C(=O)N(C)C as the compound, how does the outcome read?
Answer: inactive

Question: With CCCOCC(=Nc1ccc(Cl)cc1C(F)(F)F)n1ccnc1 as the compound, how does the AC50 read?
Answer: 28.8 µM (active)

Question: Which outcome does the source give for Nc1c(Cl)cc([N+](=O)[O-])cc1Cl here?
Answer: inactive

Question: Which outcome does the source give for CNC(=O)ON=C(C)SC here?
Answer: inactive

Question: Which outcome does the source give for Nc1nc(N)nc(NC2CC2)n1 here?
Answer: inactive

Question: For CC[C@H](C)[C@H]1O[C@]2(C=C[C@@H]1C)C[C@@H]1C[C@@H](C/C=C(\C)[C@@H](O[C@H]3C[C@H](OC)[C@@H](O[C@H]4C[C@H](OC)[C@@H](NC)[C@H](C)O4)[C@H](C)O3)[C@@H](C)/C=C/C=C3\CO[C@@H]4[C@H](O)C(C)=C[C@@H](C(=O)O1)[C@]34O)O2, which outcome is on record?
Answer: inactive

Question: Which AC50 does the source give for CSC1=N[C@@](C)(c2ccccc2)C(=O)N1Nc1ccccc1 here?
Answer: 1.68 µM (active)

Question: For CCOP(=S)(OCC)SCCSCC, which outcome is on record?
Answer: inactive

Question: Which outcome does the source give for Cc1cc(C2CC2)nc(Nc2ccccc2)n1 here?
Answer: inactive

From PubChem BioAssay (EPA / NIEHS)
